HCMV inh – qHTS Assay for inhibitors of the human cytomegalovirus (HCMV); hit rate 4.5% among 410,000; HFF cells, HCMV-luciferase reporter, 72 h; stronger effect = lower value; activity change, negative = inhibition, % at 57.5 µM; AID 1259415, 2018; in the data active = activity change below about -60%; inconclusive = no clear call, values can overlap the other calls; inactive = above about -39%
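Human foreskin fibroblasts infected with luciferase-reporter HCMV at MOI 1 PFU/cell, compounds at two doses. Luciferase measured 72 h post infection; normalized to buffer-only basal and Salinomycin (10uM) controls.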
FMDV antiviral – High Throughput Screening for Foot and Mouth Disease Virus Antivirals; FMDV antiviral cell-based qHTS; Potency, µM (titrated, usually from 57.9 µM), without a hit: at the top dose activity change, negative = inhibition, usual class: inhibitors; hit rate 1.2% among 410,000; calls by dose curve; tested in HEK293T cells; note: read-out not given here; potency is the fitted concentration of half-maximal effect; nearly all actives have a fitted effect of over 45% in size
VACV mCherry inh – qHTS for Stage-Specific Inhibitors of Vaccinia Orthopoxvirus: mCherry Reporter Primary qHTS; hit rate 0.63% among 310,000; Potency, µM (highest dose often 36.5 µM), for inactives: at the highest dose activity change, negative = inhibition, actives largely listed as inhibitors; Vaccinia virus mCherry reporter infection, fluorescence; calls by dose curve; tested in A549 cells; note: potency is the fitted concentration of half-maximal effect; nearly all actives have a fitted effect of over 35% in size
HCV inh – qHTS Assay for Inhibitors of Hepatitis C Virus (HCV); hit rate 3.4% among 340,000; AID 651820, 2012; Huh7.5.1 HCVcc-Cre infection, luciferase reporter, 44 h; Potency, µM (doses to about 41.8 µM), for the others: at the highest dose activity change, negative = inhibition, hits mostly inhibitors; active = well fitted inhibition curve with a large enough effect; inconclusive = small, poorly fitted or top-dose-only effect, or another doubt; inactive = no such curve, though single readings can be large or run the other way; note: potency is the fitted concentration of half-maximal effect
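HCVcc-Cre virus at an moi near 0.5 was added right after compound to cells cultured 4 h from seeding (1,000 cells/well). Luciferase activity was determined 44 h later, 15 min after substrate addition at RT.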
VACV Venus inh – qHTS for Stage-Specific Inhibitors of Vaccinia Orthopoxvirus: Venus Reporter Primary qHTS | Vaccinia virus Venus reporter expression, fluorescence | Potency, µM (top dose mostly 36.5 µM), inactives show at the highest dose activity change, negative = inhibition, hits mostly inhibitors | hit rate 0.46% among 330,000; calls by dose curve; tested in A549 cells; note: potency is the fitted concentration of half-maximal effect; nearly all actives have a fitted effect of over 30% in size
An asterisk follows results filed as active; [ ] = another dose, or the depositor's remark. In the library only some 7.3% were active in any assay of this set; here they are far more common. % is set by controls: 0 for no effect and ±100 for the full control effect.

How did Cc1ccc(NC(=O)Cn2cc(S(=O)(=O)N3CCN(c4ccccc4F)CC3)c3ccccc3c2=O)cc1F do in these assays?
HCMV inh: 14; FMDV antiviral: -11%; VACV mCherry inh: -14%; VACV Venus inh: -6%

Results for CCS(=O)(=O)c1oc(-c2ccc(F)cc2)nc1S(=O)(=O)c1ccccc1 ?
HCMV inh: -99*; FMDV antiviral: 18µM*; VACV mCherry inh: inconclusive; VACV Venus inh: inconclusive

Results for CC(=O)c1ccc(NC(=O)c2cn(-c3ccccc3)nc2-c2ccncc2)cc1 ?
HCMV inh: 4; FMDV antiviral: -7%; HCV inh: 1%; VACV Venus inh: -22%

Results for CC1(C)CC(=O)C2=C(C1)NC(SCC(=O)Nc1ccccc1)=C(C#N)C2c1ccco1 (stereo not drawn) ?
HCMV inh: inconclusive; FMDV antiviral: -1%; VACV mCherry inh: -13%; HCV inh: -11%; VACV Venus inh: -11%

How did CNC(=O)COc1ccccc1C(=O)Nc1ccc2c(c1)oc1ccccc12 do in these assays?
HCMV inh: -69*; FMDV antiviral: 14%; HCV inh: inconclusive

Results for Cc1cc(Cl)n2nc(C)c(-c3ccc(Cl)cc3)c2n1 ?
HCMV inh: -7; FMDV antiviral: inconclusive; VACV mCherry inh: inconclusive; HCV inh: inconclusive; VACV Venus inh: 14µM*

How did Cc1nc2cnc(N3CCOCC3)nc2n(CCc2ccccc2)c1=O do in these assays?
FMDV antiviral: -15%

Results for CN(C)C(=O)c1ccc(-n2nc(C(F)(F)F)c3c2CCCC3)cc1 ?
HCMV inh: -1; FMDV antiviral: -23%; HCV inh: 10µM*; VACV Venus inh: -26%

How did Oc1ccc(Nc2nc(-c3ccc(Cl)cc3)nc3ccccc23)cc1 do in these assays?
HCMV inh: -61*; FMDV antiviral: 7%; VACV mCherry inh: -27%; VACV Venus inh: -26%

Results for COc1ccc(CCNC(=O)c2ccc(N(C)S(=O)(=O)c3ccc(C)cc3)cc2)cc1 ?
HCMV inh: -11; FMDV antiviral: inconclusive; VACV mCherry inh: inconclusive; HCV inh: 10µM*; VACV Venus inh: -27%

What do the screens show for `COC(=O)c1c(NC(=O)/C=C/C(=O)O)sc(C)c1-c1ccc(C)cc1`?
HCMV inh: -26; FMDV antiviral: 0%; VACV mCherry inh: inconclusive; HCV inh: 0%; VACV Venus inh: inconclusive

How did Cc1cccc(NC(=O)Cn2c(=O)n(Cc3ccccc3)c(=O)c3oc4ccccc4c32)c1C do in these assays?
HCMV inh: 3; FMDV antiviral: -11%; VACV mCherry inh: inconclusive; VACV Venus inh: inconclusive

Results for O=CNC1CCCc2c1[nH]c1ccc(Cl)cc21 (stereo not drawn) ?
HCMV inh: inconclusive; FMDV antiviral: -23%; VACV mCherry inh: -15%; HCV inh: 7.1µM*; VACV Venus inh: -2%

What do the screens show for `Cc1cc(C)cc(NC2=C(c3ccccc3)C(=O)c3ccccc32)c1`?
HCMV inh: -24; FMDV antiviral: inconclusive; VACV mCherry inh: -11%; VACV Venus inh: -10%

Results for C[C@H]1CN([C@@H](C)CO)C(=O)CCCn2cc(nn2)CO[C@@H]1CN(C)S(=O)(=O)c1ccc(F)cc1 ?
HCMV inh: -9

How did Cc1ccc(CNC(=O)C(=O)NCC(c2cccnc2)N2CCN(c3ccccc3F)CC2)cc1 (stereo not drawn) do in these assays?
HCMV inh: -72*; FMDV antiviral: -20%; VACV mCherry inh: inconclusive; VACV Venus inh: inconclusive

Results for CCOC(=O)CNC(=S)N(CCCN1CCCCCC1)Cc1cccs1 ?
HCMV inh: -88*; FMDV antiviral: -5%; VACV mCherry inh: inactive; HCV inh: 4%; VACV Venus inh: -15%

What do the screens show for `COC(=O)CC1Oc2ccc(F)cc2-n2cc(-c3ccc(Cl)cc3)nc21` (stereo not drawn)?
HCMV inh: -29; FMDV antiviral: 1%; VACV mCherry inh: inactive; VACV Venus inh: -13%

Results for COc1ccc(-c2[nH]c(-c3ccccc3)nc2SCC(=O)Nc2ccc3c(c2)OCCO3)cc1 ?
HCMV inh: inconclusive; FMDV antiviral: -10%; VACV mCherry inh: -6%; VACV Venus inh: -8%

How did Cc1c(Cl)ccc2sc(N3CCN(C(=O)CCS(=O)(=O)c4ccc(F)cc4)CC3)nc12 do in these assays?
HCMV inh: -70*; FMDV antiviral: 11µM*; VACV mCherry inh: -23%; VACV Venus inh: inconclusive

Results for CC1Oc2cc3oc4c(O)c5c(cc4c(=O)c3c(O)c2C1(C)C)C=CC(C)(C)O5 (stereo not drawn) ?
FMDV antiviral: -6%; VACV mCherry inh: -15%; HCV inh: 5µM*; VACV Venus inh: -13%

How did CN(C)C(CNC(=O)c1cccc(S(=O)(=O)N(C)C)c1)c1ccccc1 (stereo not drawn) do in these assays?
HCMV inh: 4; FMDV antiviral: 3%; VACV mCherry inh: inactive; HCV inh: 15%; VACV Venus inh: -5%

What do the screens show for `C=CCNc1ncnc2c1ncn2[C@H]1CN(Cc2ccc(-c3ccccc3)cc2)C[C@@H](CO)O1`?
HCMV inh: -17; FMDV antiviral: inconclusive; VACV mCherry inh: 11%; VACV Venus inh: -19%

How did CCN1CCc2c(sc(NC(=O)c3ccc(S(=O)(=O)N(C)c4ccccc4)cc3)c2C(=O)NC)C1 do in these assays?
FMDV antiviral: -24%; HCV inh: inconclusive

How did COC(=O)c1ccc(/C=N/Nc2nc(-c3ccc(C)cc3)cs2)cc1 do in these assays?
FMDV antiviral: -1%; VACV mCherry inh: 13µM*; HCV inh: 22%; VACV Venus inh: inconclusive

What do the screens show for `CNC(=O)Nc1cc(NC(=O)NC)cc(C(F)(F)F)c1`?
HCMV inh: 66; FMDV antiviral: 12%; VACV mCherry inh: -13%; HCV inh: -25%; VACV Venus inh: -10%

What do the screens show for `CCOC(=O)c1c(C)c(-c2ccccc2)n(CC(=O)Nc2cc(C)cc(C)c2)c1C`?
HCMV inh: -97*; FMDV antiviral: -18%; VACV mCherry inh: -16%; VACV Venus inh: inconclusive

What do the screens show for `N#CC1C=Cc2c(ccc3ccccc23)N1C(=O)c1ccccc1` (stereo not drawn)?
HCMV inh: -83*; FMDV antiviral: inconclusive; VACV mCherry inh: inconclusive; HCV inh: -50%; VACV Venus inh: inconclusive

Results for Cc1[nH]c2ccccc2c1C1(O)C(=O)N(Cc2ccccc2)c2ccc(Br)cc21 (stereo not drawn) ?
HCMV inh: -102*; FMDV antiviral: -20%; VACV mCherry inh: 1%; VACV Venus inh: -5%

Screening data deposited in PubChem BioAssay by National Center for Advancing Translational Sciences (NCATS).
